Source: the supplement of paper PMC10849652
Targets with a hit are over-represented here; the source holds about 7,900 in all. About 0.6% of all pairs of compound and target were hits.

Experiments:
Experiment in all cases: log2 fold change, soluble protein after heating vs DMSO (PISA); higher = thermal stabilisation; K562 cells, 10 uM, 30 min; active = over 0.2 and 3.5 SD of the protein, either way, in both replicates (recomputed)
[1] = compound: CC1=C(C=C(C=C1)NC(=O)C2=CC(=CC=C2)C(C)(C)C#N)NC3=CC4=C(C=C3)N=CN(C4=O)C
Outline: (§1)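 Thermal stability values are relative to control samples and come from duplicates. They are expressed as log2 fold changes. For measurement, K562 cells (2×10^6 cells/mL) received 10 μM compound for 30 min, and aliquots were heated for 3 min over 48°C-58°C, pooled, and extracted at 4°C in PBS with 0.5% NP-40. Soluble protein, the supernatant after 21,000xg for 90 min, was quantified by TMTpro 16plex LC-MS/MS with equalised channel sums.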

[2] = compound: CC1=C(C=C(C=C1)NC(=O)C2=CC(=CC=C2)N(C)C)NC(=O)C3=CC=C(C=C3)O
Outline: as §1

[3] = compound: CC1=CC=C(C=C1)SC2=C3C=C(SC3=CN=C2)C(=O)N
Outline: as §1

[4] = compound: CC1=NC(=CC=C1)C2=C(N=C(N2)C(C)(C)C)C3=CC4=NC=CN=C4C=C3
Outline: as §1

Nexturastat A = compound: CCCCN(Cc1ccc(C(=O)NO)cc1)C(=O)Nc1ccccc1 [Nexturastat A]
Outline: as §1

vemurafenib = compound: CCCS(=O)(=O)Nc1ccc(F)c(C(=O)c2c[nH]c3ncc(-c4ccc(Cl)cc4)cc23)c1F [vemurafenib]
Outline: as §1

[5] = compound: CCCS(=O)(=O)Nc1ccc(F)c(C(=O)c2c[nH]c3ncc(Cl)cc23)c1F
Outline: as §1

[6] = compound: CCCc1cc(C)[nH]c(=O)c1CNC(=O)c1cc(-c2ccnc(N3CCN(C)CC3)c2)cc2c1cnn2C(C)C
Outline: as §1

givinostat = compound: CCN(CC)Cc1ccc2cc(COC(=O)Nc3ccc(C(=O)NO)cc3)ccc2c1 [givinostat]
Outline: as §1

barasertib = compound: CCN(CCCOc1ccc2c(Nc3cc(CC(=O)Nc4cccc(F)c4)[nH]n3)ncnc2c1)CCOP(=O)(O)O [barasertib]
Outline: as §1

[7] = compound: CC[C@@H]1C(=O)N(C)c2cnc(Nc3ccc(C(=O)NC4CCN(C)CC4)cc3OC)nc2N1C1CCCC1
Outline: as §1

volasertib = compound: CC[C@@H]1C(=O)N(C)c2cnc(Nc3ccc(C(=O)N[C@H]4CC[C@H](N5CCN(CC6CC6)CC5)CC4)cc3OC)nc2N1C(C)C [volasertib]
Outline: as §1

[8] = compound: CC[C@H](C)N1C=C(C2=C(C=C(C=C21)C3=CN=C(C=C3)N4CCNCC4)C(=O)NCC5=C(C=C(NC5=O)C)C)C
Outline: as §1

epoxomicin = compound: CC[C@H](C)[C@@H](C(=O)N[C@@H]([C@@H](C)O)C(=O)N[C@@H](CC(C)C)C(=O)[C@]1(CO1)C)NC(=O)[C@H]([C@@H](C)CC)N(C)C(=O)C [epoxomicin]
Outline: as §1

[9] = compound: CCn1c(C(=O)N(C2CC2)C2CC2)cc2c3c(ncn3C)c(Nc3cc(C)n(C)n3)nc21
Outline: as §1

[10] = compound: CCn1cc(-c2ccnc3[nH]c(-c4cccc(CN(C)C)c4)cc23)c(-c2ccc(NC(=O)N(C)C)cc2)n1
Outline: as §1

[11] = compound: CN(C)CC(=O)Nc1ccc2[nH]c(=O)c3ccccc3c2c1
Outline: as §1

rosiglitazone = compound: CN(CCOC1=CC=C(C=C1)C[C@H]2C(=O)NC(=O)S2)C3=CC=CC=N3 (racemic) [rosiglitazone]
Outline: as §1

[12] = compound: CN1C2=C(C3=C1C(=O)N(N=C3)CC4=CC(=CC=C4)N)SC(=C2)S(=O)C
Outline: as §1

[13] = compound: CN1CCC(CNc2ccc3ncc(-c4cccc(OC(F)(F)F)c4)n3n2)CC1
Outline: as §1

Measured: log2 fold change

ACSL3 (UniProt O95573)
inactive: [1] 0.005 | [2] -0.051 | [3] 0.1 | [4] 0.029 | Nexturastat A 0.008 | vemurafenib 0 | [5] 0.038 | [6] -0.016 | givinostat 0.032 | barasertib 0.039 | [7] -0.062 | [8] 0.022 | epoxomicin 0.048 | [9] -0.049 | [10] -0.042 | [11] 0.024 | [12] -0.036 | [13] -0.1
active: volasertib -0.23 | rosiglitazone 0.642

ATP6V1F isoform 2 (UniProt Q16864)
Chain of UniProt Q16864 (Q16864 whole entry, looked up): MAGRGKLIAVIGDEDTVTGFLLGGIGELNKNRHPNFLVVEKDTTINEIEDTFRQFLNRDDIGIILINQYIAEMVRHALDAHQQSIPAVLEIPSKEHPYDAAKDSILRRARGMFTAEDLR
inactive: [1] -0.139 | [2] 0.034 | [3] 0.011 | [4] 0.06 | Nexturastat A 0.146 | vemurafenib 0.123 | [5] -0.055 | [6] 0.038 | givinostat -0.044 | barasertib 0.072 | [7] 0.01 | volasertib -0.036 | [8] -0.043 | [9] -0.02 | [10] 0.02 | [11] 0.165 | rosiglitazone 0.003 | [12] 0.033 | [13] 0.056
active: epoxomicin 0.525

ATAD3B (UniProt Q5T9A4)
active: [13] -0.339
inactive: [1] -0.07 | [2] -0.022 | [3] 0.003 | [4] -0.009 | Nexturastat A 0.236 | vemurafenib -0.024 | [5] 0.042 | [6] 0.058 | givinostat 0.05 | barasertib -0.019 | [7] -0.076 | volasertib -0.167 | [8] 0.093 | epoxomicin -0.045 | [9] -0.018 | [10] 0.112 | [11] -0.026 | rosiglitazone 0.005 | [12] 0.167

AKR1C2 (UniProt P52895)
inactive: [1] -0.153 | [2] -0.222 | [3] -0.166 | [4] -0.077 | Nexturastat A 0.205 | vemurafenib -0.046 | [5] -0.179 | [6] 0.024 | givinostat 0.159 | barasertib -0.018 | [7] 0.27 | volasertib 0.087 | [8] 0.03 | epoxomicin -0.139 | [9] -0.039 | [10] 0.002 | [11] -0.006 | rosiglitazone -0.001 | [13] -0.016
active: [12] 0.568

BPHL (UniProt Q86WA6)
inactive: [1] -0.037 | [2] -0.031 | [3] -0.058 | [4] 0.017 | Nexturastat A -0.205 | vemurafenib 0.004 | [5] -0.062 | [6] 0.057 | givinostat 0.023 | barasertib -0.006 | [7] 0.013 | volasertib -0.005 | [8] 0.065 | epoxomicin 0.005 | [9] 0.027 | [10] -0.017 | [11] -0.07 | rosiglitazone 0.041 | [12] 0.017 | [13] 0.063

BST2 (UniProt Q10589)
active: [13] 0.223
inactive: [1] 0.059 | [2] 0.014 | [3] -0.003 | [4] -0.011 | Nexturastat A 0.023 | vemurafenib 0 | [5] -0.029 | [6] -0.095 | givinostat 0.053 | barasertib -0.097 | [7] 0.091 | volasertib 0.206 | [8] -0.062 | epoxomicin -0.025 | [9] -0.003 | [10] 0.045 | [11] -0.008 | rosiglitazone -0.055 | [12] 0

ACP2 (UniProt P11117)
inactive: [1] -0.014 | [2] -0.013 | [3] 0.029 | [4] -0.027 | Nexturastat A -0.08 | vemurafenib 0.017 | [5] -0.023 | [6] -0.038 | givinostat 0 | barasertib 0.016 | [7] -0.156 | volasertib -0.151 | [8] -0.068 | epoxomicin 0.019 | [9] 0.004 | [10] -0.02 | [11] -0.029 | rosiglitazone 0.006 | [12] 0.013 | [13] -0.14

ARL1 (UniProt P40616)
inactive: [1] 0.057 | [2] -0.012 | [3] 0.162 | [4] 0.054 | Nexturastat A -0.119 | vemurafenib 0.037 | [5] 0.116 | [6] 0.071 | givinostat 0.07 | barasertib 0.007 | [7] 0.072 | volasertib -0.113 | [8] 0.023 | epoxomicin 0.028 | [9] 0.014 | [10] -0.05 | [11] 0.025 | rosiglitazone 0.032 | [12] -0.157 | [13] 0.059

ATP6V0A2 (UniProt Q9Y487)
inactive: [1] 0.021 | [2] 0.016 | [3] 0.006 | [4] -0.013 | Nexturastat A 0.024 | vemurafenib 0.026 | [5] 0.014 | [6] 0.014 | givinostat 0.02 | barasertib 0.008 | [7] -0.039 | volasertib -0.039 | [8] 0.067 | epoxomicin 0.043 | [9] 0.007 | [10] 0.028 | [11] -0.034 | rosiglitazone -0.037 | [12] 0.006 | [13] -0.169

APPL1 (UniProt Q9UKG1)
active: volasertib -0.317
inactive: [1] 0.012 | [2] 0.008 | [3] 0.035 | [4] 0.015 | Nexturastat A -0.032 | vemurafenib 0.066 | [5] 0.017 | [6] -0.033 | givinostat 0.039 | barasertib 0.02 | [7] -0.149 | [8] 0.058 | epoxomicin -0.044 | [9] 0.038 | [10] -0.021 | [11] 0.02 | rosiglitazone 0.044 | [12] -0.113 | [13] -0.065

ATP6V1C1 (UniProt P21283)
inactive: [1] 0.004 | [2] -0.037 | [3] -0.024 | [4] -0.033 | Nexturastat A 0.131 | vemurafenib -0.018 | [5] 0.057 | [6] 0.026 | givinostat 0.031 | barasertib 0.062 | [7] 0.027 | volasertib -0.196 | [8] 0.066 | epoxomicin 0.064 | [9] -0.022 | [11] -0.008 | rosiglitazone 0.032 | [12] 0.069
active: [10] -0.282 | [13] 0.377

BZW2 (UniProt Q9Y6E2)
inactive: [1] 0.009 | [2] -0.007 | [3] 0.043 | [4] 0.062 | Nexturastat A -0.034 | vemurafenib 0.012 | [5] 0.058 | [6] -0.025 | givinostat 0.011 | barasertib 0.044 | [7] -0.193 | [8] 0.042 | epoxomicin 0.043 | [9] -0.019 | [10] -0.016 | [11] 0.02 | rosiglitazone 0.046 | [12] -0.037
active: volasertib -0.367 | [13] -0.298

ATG4B isoform 2 (UniProt Q9Y4P1)
inactive: [1] -0.046 | [2] -0.287 | [3] 0.218 | [4] -0.072 | Nexturastat A 0.132 | vemurafenib 0.087 | [5] -0.02 | [6] 0.031 | givinostat 0.126 | barasertib 0.126 | [7] -0.007 | volasertib -0.441 | [8] 0.16 | epoxomicin -0.013 | [9] 0.011 | [10] 0.039 | [11] 0.08 | rosiglitazone 0.136 | [12] 0.1 | [13] -0.302

ALG3 (UniProt Q92685)
Chain of UniProt Q92685 (Q92685 whole entry, looked up): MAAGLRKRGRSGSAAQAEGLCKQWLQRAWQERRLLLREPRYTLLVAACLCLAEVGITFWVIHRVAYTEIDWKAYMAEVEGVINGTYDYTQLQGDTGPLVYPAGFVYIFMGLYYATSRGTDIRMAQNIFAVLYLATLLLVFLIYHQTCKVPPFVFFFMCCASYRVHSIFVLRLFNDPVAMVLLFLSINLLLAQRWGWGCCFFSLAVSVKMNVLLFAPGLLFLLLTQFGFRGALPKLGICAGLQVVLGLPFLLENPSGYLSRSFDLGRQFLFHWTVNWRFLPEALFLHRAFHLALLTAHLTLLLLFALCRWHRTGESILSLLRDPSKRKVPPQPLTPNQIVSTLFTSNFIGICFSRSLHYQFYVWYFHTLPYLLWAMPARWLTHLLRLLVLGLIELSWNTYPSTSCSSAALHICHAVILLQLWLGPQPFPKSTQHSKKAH
active: [4] 0.376
inactive: [1] 0.108 | [2] 0.002 | [3] 0.113 | Nexturastat A 0.008 | vemurafenib -0.076 | [5] 0.123 | [6] -0.079 | givinostat -0.09 | barasertib 0 | [7] 0.005 | volasertib -0.164 | [8] 0.02 | epoxomicin 0.039 | [9] -0.022 | [10] -0.037 | [11] -0.002 | rosiglitazone 0.049 | [12] -0.028 | [13] 0.033

ASNS (UniProt P08243)
inactive: [1] 0.008 | [2] 0.007 | [3] 0.026 | [4] 0.025 | Nexturastat A -0.045 | vemurafenib 0.007 | [5] 0.013 | [6] 0 | givinostat -0.004 | barasertib -0.004 | [7] -0.01 | volasertib 0.015 | [8] 0.008 | epoxomicin 0.021 | [9] 0.008 | [10] -0.051 | [11] -0.008 | rosiglitazone 0.003 | [12] -0.064 | [13] -0.037

APOB (UniProt P04114)
Chain of UniProt P04114 (P04114 whole entry, looked up): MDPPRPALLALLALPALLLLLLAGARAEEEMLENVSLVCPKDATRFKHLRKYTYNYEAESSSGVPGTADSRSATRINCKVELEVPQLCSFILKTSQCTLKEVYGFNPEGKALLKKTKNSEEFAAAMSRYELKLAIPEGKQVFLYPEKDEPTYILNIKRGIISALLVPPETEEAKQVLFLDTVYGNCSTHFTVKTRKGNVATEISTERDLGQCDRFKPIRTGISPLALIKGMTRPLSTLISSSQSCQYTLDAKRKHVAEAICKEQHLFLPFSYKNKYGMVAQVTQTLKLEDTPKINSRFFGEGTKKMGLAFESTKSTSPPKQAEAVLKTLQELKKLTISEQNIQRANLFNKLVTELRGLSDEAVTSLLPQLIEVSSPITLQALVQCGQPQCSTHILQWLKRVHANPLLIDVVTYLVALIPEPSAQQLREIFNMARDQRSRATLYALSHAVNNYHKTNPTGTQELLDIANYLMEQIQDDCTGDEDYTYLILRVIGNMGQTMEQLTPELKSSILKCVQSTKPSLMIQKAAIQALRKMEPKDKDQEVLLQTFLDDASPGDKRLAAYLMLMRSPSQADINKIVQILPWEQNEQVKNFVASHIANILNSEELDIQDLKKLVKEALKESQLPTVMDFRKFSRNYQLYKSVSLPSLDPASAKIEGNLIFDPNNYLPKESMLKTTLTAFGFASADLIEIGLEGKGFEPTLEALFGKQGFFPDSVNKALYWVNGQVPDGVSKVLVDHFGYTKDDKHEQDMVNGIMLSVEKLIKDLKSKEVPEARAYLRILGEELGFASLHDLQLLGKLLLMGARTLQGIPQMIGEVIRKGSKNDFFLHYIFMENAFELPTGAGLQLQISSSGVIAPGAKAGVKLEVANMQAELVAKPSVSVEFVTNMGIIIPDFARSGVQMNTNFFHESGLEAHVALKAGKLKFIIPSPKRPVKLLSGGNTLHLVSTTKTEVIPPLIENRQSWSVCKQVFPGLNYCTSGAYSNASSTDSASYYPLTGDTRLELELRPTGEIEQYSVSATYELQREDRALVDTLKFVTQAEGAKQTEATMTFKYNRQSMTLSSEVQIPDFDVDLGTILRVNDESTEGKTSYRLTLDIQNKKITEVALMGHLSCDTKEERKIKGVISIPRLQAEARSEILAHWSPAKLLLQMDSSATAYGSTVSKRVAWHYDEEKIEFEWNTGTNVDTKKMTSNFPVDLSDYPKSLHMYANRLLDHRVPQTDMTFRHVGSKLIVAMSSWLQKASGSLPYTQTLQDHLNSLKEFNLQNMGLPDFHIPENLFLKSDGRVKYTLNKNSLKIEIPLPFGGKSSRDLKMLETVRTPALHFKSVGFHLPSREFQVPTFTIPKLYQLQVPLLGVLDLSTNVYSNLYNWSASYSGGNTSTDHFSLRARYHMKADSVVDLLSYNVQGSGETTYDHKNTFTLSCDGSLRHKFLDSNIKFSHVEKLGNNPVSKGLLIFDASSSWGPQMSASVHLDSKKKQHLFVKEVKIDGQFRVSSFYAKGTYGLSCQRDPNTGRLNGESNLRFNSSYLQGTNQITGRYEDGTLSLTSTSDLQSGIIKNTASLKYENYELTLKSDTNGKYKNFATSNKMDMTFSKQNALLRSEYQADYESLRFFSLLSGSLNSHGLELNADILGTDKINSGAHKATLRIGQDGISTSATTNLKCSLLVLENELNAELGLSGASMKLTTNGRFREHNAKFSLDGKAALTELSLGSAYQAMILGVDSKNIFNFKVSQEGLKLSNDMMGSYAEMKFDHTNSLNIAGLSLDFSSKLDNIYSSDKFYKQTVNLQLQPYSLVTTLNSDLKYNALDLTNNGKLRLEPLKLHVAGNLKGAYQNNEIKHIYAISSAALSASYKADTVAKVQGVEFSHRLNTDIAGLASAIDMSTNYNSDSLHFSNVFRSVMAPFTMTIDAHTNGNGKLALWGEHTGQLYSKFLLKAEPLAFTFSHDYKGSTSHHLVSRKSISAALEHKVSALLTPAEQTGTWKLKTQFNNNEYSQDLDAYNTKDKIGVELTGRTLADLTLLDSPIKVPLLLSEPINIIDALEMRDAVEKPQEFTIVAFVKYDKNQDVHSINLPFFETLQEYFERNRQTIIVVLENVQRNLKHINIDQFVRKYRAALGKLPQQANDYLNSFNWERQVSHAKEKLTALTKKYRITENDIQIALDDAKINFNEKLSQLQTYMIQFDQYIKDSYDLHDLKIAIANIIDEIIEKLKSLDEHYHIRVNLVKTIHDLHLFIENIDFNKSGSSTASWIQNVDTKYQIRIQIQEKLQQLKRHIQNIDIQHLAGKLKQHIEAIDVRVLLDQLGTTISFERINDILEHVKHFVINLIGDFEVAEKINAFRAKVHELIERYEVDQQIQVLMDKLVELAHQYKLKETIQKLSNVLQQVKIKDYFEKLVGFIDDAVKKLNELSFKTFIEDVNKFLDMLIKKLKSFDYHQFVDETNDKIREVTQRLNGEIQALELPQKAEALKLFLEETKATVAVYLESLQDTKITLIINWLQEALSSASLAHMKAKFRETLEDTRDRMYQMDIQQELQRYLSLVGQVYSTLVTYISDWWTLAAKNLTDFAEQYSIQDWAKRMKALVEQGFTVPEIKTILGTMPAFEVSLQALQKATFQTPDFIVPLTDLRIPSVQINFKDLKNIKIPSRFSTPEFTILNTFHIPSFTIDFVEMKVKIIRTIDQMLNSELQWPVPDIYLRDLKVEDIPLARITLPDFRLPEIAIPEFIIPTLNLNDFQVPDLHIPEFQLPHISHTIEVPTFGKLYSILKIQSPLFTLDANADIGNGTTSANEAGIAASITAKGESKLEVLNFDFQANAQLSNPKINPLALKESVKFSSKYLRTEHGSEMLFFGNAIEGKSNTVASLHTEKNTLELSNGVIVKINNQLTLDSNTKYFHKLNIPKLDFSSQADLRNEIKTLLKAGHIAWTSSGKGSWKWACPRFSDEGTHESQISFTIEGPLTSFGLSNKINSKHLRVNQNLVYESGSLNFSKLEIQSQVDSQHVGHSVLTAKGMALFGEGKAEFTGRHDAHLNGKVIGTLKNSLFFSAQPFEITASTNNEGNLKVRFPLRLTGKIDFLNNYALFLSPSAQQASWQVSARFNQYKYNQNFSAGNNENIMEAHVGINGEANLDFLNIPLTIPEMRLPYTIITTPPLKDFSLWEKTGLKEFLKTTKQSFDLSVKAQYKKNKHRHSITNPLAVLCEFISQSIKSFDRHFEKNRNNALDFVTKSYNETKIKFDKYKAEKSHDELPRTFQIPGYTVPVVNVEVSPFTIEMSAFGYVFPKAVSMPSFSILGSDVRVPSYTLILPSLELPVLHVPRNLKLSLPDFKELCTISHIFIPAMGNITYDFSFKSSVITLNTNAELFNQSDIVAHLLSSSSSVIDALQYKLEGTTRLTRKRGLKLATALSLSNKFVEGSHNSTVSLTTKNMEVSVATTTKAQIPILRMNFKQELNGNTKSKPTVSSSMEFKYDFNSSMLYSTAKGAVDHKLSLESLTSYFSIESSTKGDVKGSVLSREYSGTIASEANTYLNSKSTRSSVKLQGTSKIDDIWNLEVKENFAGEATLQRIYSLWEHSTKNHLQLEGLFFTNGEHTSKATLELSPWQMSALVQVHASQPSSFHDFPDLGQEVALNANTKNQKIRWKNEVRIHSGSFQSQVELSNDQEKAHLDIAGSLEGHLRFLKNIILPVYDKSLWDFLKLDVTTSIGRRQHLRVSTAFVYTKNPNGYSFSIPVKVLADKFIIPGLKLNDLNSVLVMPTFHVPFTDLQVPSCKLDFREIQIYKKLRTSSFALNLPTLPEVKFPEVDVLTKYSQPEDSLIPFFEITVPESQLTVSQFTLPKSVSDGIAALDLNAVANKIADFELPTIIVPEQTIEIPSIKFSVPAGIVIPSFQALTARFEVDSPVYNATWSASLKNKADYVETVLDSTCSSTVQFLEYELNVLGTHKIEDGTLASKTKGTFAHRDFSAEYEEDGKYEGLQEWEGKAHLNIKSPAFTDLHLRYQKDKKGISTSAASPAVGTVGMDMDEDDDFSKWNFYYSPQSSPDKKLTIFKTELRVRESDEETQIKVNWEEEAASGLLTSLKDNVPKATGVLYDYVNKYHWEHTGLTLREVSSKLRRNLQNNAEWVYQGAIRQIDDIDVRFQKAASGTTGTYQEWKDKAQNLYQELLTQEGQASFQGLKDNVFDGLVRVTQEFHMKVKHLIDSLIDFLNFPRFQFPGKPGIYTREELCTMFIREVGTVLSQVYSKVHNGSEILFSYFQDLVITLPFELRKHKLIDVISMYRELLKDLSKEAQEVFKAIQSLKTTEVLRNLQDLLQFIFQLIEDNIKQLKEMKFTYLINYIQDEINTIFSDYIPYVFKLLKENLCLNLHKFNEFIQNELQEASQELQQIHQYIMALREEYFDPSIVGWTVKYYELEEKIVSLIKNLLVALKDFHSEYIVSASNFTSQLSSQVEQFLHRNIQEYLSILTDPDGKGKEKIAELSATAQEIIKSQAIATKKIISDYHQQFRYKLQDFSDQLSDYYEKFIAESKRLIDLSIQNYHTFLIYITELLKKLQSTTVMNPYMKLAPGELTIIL
inactive: [1] -0.039 | [2] 0.134 | [3] 0.146 | [4] 0.032 | Nexturastat A -0.049 | vemurafenib -0.006 | [5] 0.095 | givinostat 0.074 | barasertib -0.012 | [7] -0.235 | volasertib -0.104 | [8] -0.227 | epoxomicin -0.056 | [9] 0.004 | [10] 0.048 | [11] 0.014 | rosiglitazone 0.02 | [12] 0.116 | [13] -0.354
active: [6] -0.853
